MRP1 act: H69AR viability gain despite doxorubicin, primary screen, MRP-1 activator project, H69AR cells, CellTiter-Glo; 0.61% of 140,000 active; viability increase, % at 10 µM; viability rescue;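 active = viability gain under doxorubicin at or above a set limit, the compound median plus 3 SD, cut at about 4.7% in these data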;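 note: MRP-1 overexpressing cells given doxorubicin 25 µM after compound pretreatment; 18-22 h compound pretreatment then 72 h with doxorubicin before readout; 0% = doxorubicin-only wells and 100% = vehicle-treated cells without doxorubicin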
ERb SRC1 inh: inhibitors of ERβ-SRC1 coactivator interaction, primary screen, biochemical, TR-FRET, ERβ LBD, SRC-1 peptide | Estrogen receptor beta (Homo sapiens), Q92731 | TR-FRET ER-beta LBD / SRC1-Cy5 peptide binding; receptor agonist-loaded with 1 µM estradiol | inhibition, % at 25.6 µM | 1.3% of 86,000 active;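 active = compounds whose percent inhibition of the receptor-coactivator binding signal exceeds about 50% in the single-dose screen, limit read from the data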;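 note: 0% = receptor plus peptide wells without compound and 100% = peptide-only wells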
MRP reversal: reversal of MRP1-mediated doxorubicin resistance, primary screen, H69AR cells, doxorubicin co-treatment; H69AR cells + 2 uM doxorubicin, CellTiter-Glo, 72 h; differential viability (reversal), % at 10 µM; 0.04% of 85,000 active; AID 602, 2007;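 active = viability drop by adding the cancer drug above about 55%, with treated viability meeting a 40% cutoff, limit read from the data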;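 note: viability without doxorubicin minus viability with 2 µM doxorubicin for each compound; larger differential means the compound sensitizes cells more to doxorubicin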
Smad3 inh: Smad3/FoxH1 peptide binding inhibitors, primary screen, biochemical, TR-FRET | TR-FRET Smad3/Dy647-FoxH1 peptide binding, europium anti-His | inhibition, % at 25 µM | 0.29% of 88,000 active | AID 630, 2007;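 active = compounds that reduce the energy-transfer binding signal between the protein and its labelled peptide by more than half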;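 note: 0% = Smad3 plus labelled peptide maximal FRET and 100% = peptide-only background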
ERa coact pot: enhancers of ERα–SRC-1 coactivator binding, primary screen, biochemical, TR-FRET, ERα LBD, low estradiol; 1.3% of 86,000 active; coactivator binding (% of control), % at 25.6 µM; TR-FRET ERalpha-LBD/SRC-Cy5 coactivator binding, 2 h; 100 = basal binding, no effect; in the data active = activity above about 200%;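 note: binding measured in presence of low estradiol as agonist stimulus; 0% = peptide alone without receptor and 100% = receptor with peptide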
Target sequence (P03372 whole entry, looked up, the tested form may be a part): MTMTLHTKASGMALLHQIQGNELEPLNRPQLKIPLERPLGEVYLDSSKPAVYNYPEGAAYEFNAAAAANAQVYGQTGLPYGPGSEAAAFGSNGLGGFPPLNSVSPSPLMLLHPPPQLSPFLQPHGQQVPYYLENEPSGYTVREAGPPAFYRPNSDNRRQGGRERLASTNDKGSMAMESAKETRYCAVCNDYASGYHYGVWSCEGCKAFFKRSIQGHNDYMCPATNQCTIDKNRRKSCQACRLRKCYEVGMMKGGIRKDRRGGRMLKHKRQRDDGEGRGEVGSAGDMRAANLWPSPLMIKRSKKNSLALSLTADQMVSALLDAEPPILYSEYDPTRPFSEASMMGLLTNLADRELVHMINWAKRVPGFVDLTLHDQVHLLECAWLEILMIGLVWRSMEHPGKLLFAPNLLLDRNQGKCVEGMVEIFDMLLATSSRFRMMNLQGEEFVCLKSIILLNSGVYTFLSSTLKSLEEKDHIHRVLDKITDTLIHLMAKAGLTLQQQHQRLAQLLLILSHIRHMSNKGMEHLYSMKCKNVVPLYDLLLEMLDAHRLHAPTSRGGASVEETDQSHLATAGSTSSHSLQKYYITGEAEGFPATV
ERa coact inh: ERα–SRC-1 coactivator interaction inhibitors, primary screen, biochemical, TR-FRET, ERα LBD, estradiol-bound; Estrogen receptor (Homo sapiens), P03372; TR-FRET ER-alpha LBD / SRC-1 peptide; inhibition, % at 25.6 µM; 1.7% of 86,000 active; in the data active = inhibition above about 50%;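 note: 0% = receptor plus peptide control and 100% = peptide only without receptor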
Starred values were filed as active, the others as inactive; [ ] = dose if it differs, or a comment. An excerpt weighted towards active compounds, which were near 2.9% of everything screened.

Screening N[C@@H](Cc1[nH]nc2ccccc12)C(=O)O returned Smad3 inh -4.
Screening Nc1c(C(=O)Nc2ccccc2F)sc2nc(Cc3ccccc3)cc(C(F)(F)F)c12 returned MRP1 act 0.
Screening Cn1cnnc1SCC(=O)Nc1sccc1C#N returned MRP1 act -2, ERb SRC1 inh 19, MRP reversal 2, Smad3 inh 5, ERa coact pot 74 and ERa coact inh 28.
Screening CCOC(=O)N1CCC(NC(=O)c2ccc3nc4ccccc4c(=O)n3c2)CC1 returned MRP1 act 0, ERb SRC1 inh 2, MRP reversal -24, Smad3 inh 1, ERa coact pot 111 and ERa coact inh -3.
Screening CCCN1CCN(C(=O)c2cccc3c2C(=O)N(CCOC)C3)CC1 returned MRP1 act -2, ERb SRC1 inh -4, MRP reversal -3, Smad3 inh -3, ERa coact pot 112 and ERa coact inh -2.
`Cc1cc(C)cc(OCc2nnc(SCC(=O)c3ccc(Br)cc3)o2)c1` gave MRP1 act -3, ERb SRC1 inh -18, MRP reversal 1, Smad3 inh 10, ERa coact pot 202* and ERa coact inh -19.
For CCCCN(C(=O)NC(=O)Nc1cc(C)ccc1C)S(C)(=O)=O the results were MRP1 act -1, ERb SRC1 inh 91*[fluorescence artefact?], MRP reversal 9, Smad3 inh 3, ERa coact pot 104 and ERa coact inh 0.
COc1ccc(NS(=O)(=O)c2cccc(NC(=O)C34CCC(CC3)C4)c2)cc1 was read as MRP1 act 1.
`c1ccc2c(c1)nc(Nc1ccc3c(c1)OCO3)c1nnnn12` gave MRP1 act -5, ERb SRC1 inh 23, MRP reversal -8, Smad3 inh 8, ERa coact pot 98 and ERa coact inh 57*[fluorescence artefact?].
`O=C(Nc1cccc([N+](=O)[O-])c1)c1cnccn1` gave MRP1 act -2.
Screening CC(C)(C)NC(=O)/C=C/c1ccc(C(F)(F)F)cc1 returned MRP1 act -1.
For CCOC(=O)N1CCN(c2nc(-c3cccc(OC)c3)cc(C(F)(F)F)n2)CC1 the results were MRP1 act 8.7*, ERb SRC1 inh 21, MRP reversal 26, Smad3 inh -2, ERa coact pot 76 and ERa coact inh 22.
O=C(O)CNC(=O)c1ccccc1O was read as Smad3 inh -4.
Cc1ccc(C2=Nc3ccccc3N=C(c3ccco3)C2)c(O)c1 was read as MRP1 act -4.
For CCc1ccccc1NS(=O)(=O)c1ccc2[nH]cc(C(=O)NCc3ccco3)c(=O)c2c1 the results were MRP1 act -2, ERb SRC1 inh 39, MRP reversal -14, Smad3 inh 11, ERa coact pot 277*[fluorescence artefact?] and ERa coact inh 38.
`CCN=c1scc(C)n1/N=C/c1ccc(O)c(O)c1O` gave MRP1 act 6.2*.
Screening Cn1c(CSc2nc3ccccc3s2)nc2ccccc21 returned MRP1 act -3, ERb SRC1 inh 7, MRP reversal 18, Smad3 inh 2, ERa coact pot 282*[fluorescence artefact?] and ERa coact inh 4.
For Cc1nc2c(c(=O)n1CCC1=CCCCC1)c1nc3ccccc3nc1n2/N=C/c1ccco1 the results were MRP1 act -1, ERb SRC1 inh 55*, MRP reversal -4, Smad3 inh 3, ERa coact pot 105 and ERa coact inh 79*[fluorescence artefact?].
COC(=O)c1ccc(Cl)c(NC(=O)NC2CCCCC2)c1 was read as MRP1 act 1, ERb SRC1 inh 27, MRP reversal -9, Smad3 inh 5, ERa coact pot 244*[fluorescence artefact?] and ERa coact inh 44.
